The text below walks through data of PubChem BioAssay (NCI).

The nature of assay [1]: NCI Yeast Anticancer Drug Screen. Data for the rad50 strain (AID 155).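 Note: 0% = growth of vehicle-only cultures of the same strain.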 Conditions: S. cerevisiae rad50 strain growth inhibition, active compounds read high. Put shortly:
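Yeast carrying a defined DNA repair defect were exposed to test compounds, and growth was compared with vehicle-treated controls to give percent inhibition.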

Assay [2] is described as follows: NCI Yeast Anticancer Drug Screen. Data for the mec2-1 strain (AID 157). Conditions: S. cerevisiae mec2-1 strain, active compounds read high. Put shortly:
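Yeast mec2-1 mutant treated with compound. Readout: growth inhibition vs vehicle controls.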

Assay [3] can be described thus: NCI Yeast Anticancer Drug Screen. Data for the sgs1 mgt1 strain (AID 161).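 Note: 0% = growth of cultures given vehicle only.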 Conditions: S. cerevisiae sgs1 mgt1 strain, active compounds read high. In a few lines:
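Mutant yeast exposed to compound; growth scored against vehicle-only wells.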

The nature of assay [4]: NCI Yeast Anticancer Drug Screen. Data for the cln2 rad14 strain (AID 165).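 Note: 0% = growth equal to vehicle treated cultures.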 As to conditions: S. cerevisiae cln2 rad14 strain, active compounds read high. Put shortly:
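cln2 rad14 yeast strain; compound exposure; growth inhibition read vs vehicle controls.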

The nature of assay [5]: NCI Yeast Anticancer Drug Screen. Data for the bub3 strain (AID 167). As to conditions: S. cerevisiae bub3 mutant strain, active compounds read high. In a few lines:
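Compounds were applied to a genetically altered yeast strain carrying a cell-cycle control defect. Growth inhibition was scored against vehicle-treated controls.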

Assay [6] is described as follows: NCI Yeast Anticancer Drug Screen. Data for the mlh1 rad18 strain (AID 175). As to conditions: S. cerevisiae mlh1 rad18 strain growth inhibition, active compounds read high. In a few lines: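 Yeast w/ defined DNA-repair lesions; compound exposure; growth vs vehicle controls → % inhibition.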
Where [7] appears, read: at 5.0 µM (retest, dose inferred, filed as 0.5).
The mark [8] stands for this setting: at 50.0 µM (retest, dose inferred, filed as 5.0).

Each structure is given as a SMILES string. Compounds without any hit were thinned out: in the full panel of roughly 79,000, 15% have a hit. A number with no mark means an inactive call. Active and inactive are the calls of the source. Cut-off read from the data, not from the text of the source: active = growth inhibition above about 70%; inactive = the rest.

Take `CC(=O)OC1CCCc2c1nc1ccccc1[n+]2[O-]` (stereo not given): the growth inhibition in assay [1] (setting [7]) was 10%; in assay [1] (setting [8]) it was -2%; in assay [1] (at 50.0 µM) it was 8.6%; in assay [2] (setting [7]), 10%; in assay [2] (setting [8]), 0%; in assay [2] (at 50.0 µM), 4.55%. The growth inhibition is 6% in assay [3] (setting [7]); 1% in assay [3] (setting [8]); 0.5% in assay [3] (at 50.0 µM); 3% in assay [4] (setting [7]); -3% in assay [4] (setting [8]); 28.6% in assay [4] (at 50.0 µM). In addition, the growth inhibition was 15% in assay [5] (setting [7]); 4% in assay [5] (setting [8]); -10.5% in assay [5] (at 50.0 µM); 11% in assay [6] (setting [7]); -5% in assay [6] (setting [8]); 5.7% in assay [6] (at 50.0 µM).

For `O=[N+]([O-])c1ccc(O)c(-c2ccccc2)c1`, the growth inhibition in assay [1] (setting [7]) is 3%; in assay [1] (setting [8]), 99% (active); in assay [1] (at 50.0 µM), 99.3% (active); in assay [2] (setting [7]), -31%; in assay [2] (setting [8]), 99% (active); in assay [2] (at 50.0 µM), 99.7% (active). In addition, the growth inhibition was 6% in assay [3] (setting [7]); 99% (active) in assay [3] (setting [8]); 98.8% (active) in assay [3] (at 50.0 µM); 6% in assay [4] (setting [7]); 99% (active) in assay [4] (setting [8]); 98.7% (active) in assay [4] (at 50.0 µM). In addition, the growth inhibition in assay [5] (setting [7]) was -2%; in assay [5] (setting [8]) it was 98% (active); in assay [5] (at 50.0 µM), 99.2% (active); in assay [6] (setting [7]), 5%; in assay [6] (setting [8]), 99% (active); in assay [6] (at 50.0 µM), 99.2% (active).

Consider `O=C(CC(=O)C(F)(F)F)c1ccc(-c2ccccc2)cc1`, for which the growth inhibition was 27% in assay [1] (setting [7]); 99% (active) in assay [1] (setting [8]); 97% (active) in assay [1] (at 50.0 µM); 45% in assay [2] (setting [7]); 99% (active) in assay [2] (setting [8]); 98.2% (active) in assay [2] (at 50.0 µM). The growth inhibition in assay [3] (setting [7]) is 39%; in assay [3] (setting [8]), 99% (active); in assay [3] (at 50.0 µM) it was 98% (active); in assay [4] (setting [7]), 14%; in assay [4] (setting [8]), 98% (active); in assay [4] (at 50.0 µM), 97.8% (active). Besides, the growth inhibition in assay [5] (setting [7]) is 36%; in assay [5] (setting [8]) it was 99% (active); in assay [5] (at 50.0 µM) it was 97.2% (active); in assay [6] (setting [7]), 45%; in assay [6] (setting [8]), 99% (active); in assay [6] (at 50.0 µM) it was 98.7% (active).

As for `Cc1ccc(C(C)(C)c2ccc(C(=O)O)cc2)cc1`, the growth inhibition is -4% in assay [1] (setting [7]); -14% in assay [1] (setting [8]); 25.1% in assay [1] (at 50.0 µM); 3% in assay [2] (setting [7]); 4% in assay [2] (setting [8]); 10.2% in assay [2] (at 50.0 µM). Moreover, the growth inhibition in assay [3] (setting [7]) is -3%; in assay [3] (setting [8]) it was 0%; in assay [3] (at 50.0 µM), 42.5%; in assay [4] (setting [7]), 1%; in assay [4] (setting [8]), -10%; in assay [4] (at 50.0 µM), -12.7%. Further, the growth inhibition in assay [5] (setting [7]) is -6%; in assay [5] (setting [8]), -8%; in assay [5] (at 50.0 µM) it was -2.5%; in assay [6] (setting [7]), 1%; in assay [6] (setting [8]), -7%; in assay [6] (at 50.0 µM), 8.9%.

Consider `O=C(O)/C=C/C(=O)NNc1nc2ccccc2s1`, for which the growth inhibition in assay [1] (setting [7]) is -4%; in assay [1] (setting [8]), -1%; in assay [1] (at 50.0 µM), 23.1%; in assay [2] (setting [7]), -9%; in assay [2] (setting [8]), 2%; in assay [2] (at 50.0 µM), -5.25%. For the same molecule, the growth inhibition is 0% in assay [3] (setting [7]); -25% in assay [3] (setting [8]); 50.3% in assay [3] (at 50.0 µM); -25% in assay [4] (setting [7]); 1% in assay [4] (setting [8]); 23.1% in assay [4] (at 50.0 µM). For the same molecule, the growth inhibition was -31% in assay [5] (setting [7]); -21% in assay [5] (setting [8]); -13.2% in assay [5] (at 50.0 µM); -7% in assay [6] (setting [7]); 20% in assay [6] (setting [8]); 70.2% (active) in assay [6] (at 50.0 µM).

Consider `Cc1ccc(SCN2CCCCC2)cc1` (tested in a mixture with another compound), for which the growth inhibition in assay [1] (setting [7]) was 21%; in assay [1] (setting [8]), 29%; in assay [1] (at 50.0 µM), 62%; in assay [2] (setting [7]), 1%; in assay [2] (setting [8]) it was 2%; in assay [2] (at 50.0 µM), 12.6%. Moreover, the growth inhibition in assay [3] (setting [7]) was 23%; in assay [3] (setting [8]) it was 22%; in assay [3] (at 50.0 µM), 35.9%; in assay [4] (setting [7]), -10%; in assay [4] (setting [8]) it was 18%; in assay [4] (at 50.0 µM), 0.35%. Further, the growth inhibition in assay [5] (setting [7]) is -9%; in assay [5] (setting [8]), 4%; in assay [5] (at 50.0 µM), 1.2%; in assay [6] (setting [7]) it was 20%; in assay [6] (setting [8]), 44%; in assay [6] (at 50.0 µM), 75.2% (active).

For `O=C(Nc1nc2c(ncn2C2CC(OC(=O)c3ccccc3)C(COC(=O)c3ccccc3)O2)c(=O)[nH]1)c1ccccc1` (stereo not given), the growth inhibition was 3% in assay [1] (setting [7]); 5% in assay [1] (setting [8]); 55.5% in assay [1] (at 50.0 µM); 8% in assay [2] (setting [7]); 12% in assay [2] (setting [8]); 38.5% in assay [2] (at 50.0 µM). The growth inhibition in assay [3] (setting [7]) was -16%; in assay [3] (setting [8]), 33%; in assay [3] (at 50.0 µM), 69.6%; in assay [4] (setting [7]), 6%; in assay [4] (setting [8]), 18%; in assay [4] (at 50.0 µM), 66.4%. In addition, the growth inhibition in assay [5] (setting [7]) was 7%; in assay [5] (setting [8]), 10%; in assay [5] (at 50.0 µM), 57.6%; in assay [6] (setting [7]), 9%; in assay [6] (setting [8]), 12%; in assay [6] (at 50.0 µM), 60%.

For the molecule `O=c1[nH]c2ccc([N+](=O)[O-])cc2c2ccc(Cl)cc12`, the growth inhibition in assay [1] (setting [7]) was 3%; in assay [1] (setting [8]), 9%; in assay [1] (at 50.0 µM) it was 77.2% (active); in assay [2] (setting [7]), -5%; in assay [2] (setting [8]) it was 25%; in assay [2] (at 50.0 µM), 51.8%. In addition, the growth inhibition in assay [3] (setting [7]) is -11%; in assay [3] (setting [8]), 16%; in assay [3] (at 50.0 µM), 61.8%; in assay [4] (setting [7]) it was 1%; in assay [4] (setting [8]) it was 3%; in assay [4] (at 50.0 µM), -0.3%. Besides, the growth inhibition was 0% in assay [5] (setting [7]); 2% in assay [5] (setting [8]); 7.4% in assay [5] (at 50.0 µM); 11% in assay [6] (setting [7]); 40% in assay [6] (setting [8]); 71.7% (active) in assay [6] (at 50.0 µM).

As to `O=C(O)C(Cc1cc(I)c(O)c(I)c1)C1CCCCC1` (stereo not given), the growth inhibition in assay [1] (setting [7]) was 12%; in assay [1] (setting [8]), 99% (active); in assay [1] (at 50.0 µM) it was 99.2% (active); in assay [2] (setting [7]), 8%; in assay [2] (setting [8]), 99% (active); in assay [2] (at 50.0 µM), 99.2% (active). In addition, the growth inhibition is 3% in assay [3] (setting [7]); 97% (active) in assay [3] (setting [8]); 99.3% (active) in assay [3] (at 50.0 µM); 7% in assay [4] (setting [7]); 99% (active) in assay [4] (setting [8]); 99% (active) in assay [4] (at 50.0 µM). For the same molecule, the growth inhibition is -11% in assay [5] (setting [7]); 99% (active) in assay [5] (setting [8]); 99.3% (active) in assay [5] (at 50.0 µM); 6% in assay [6] (setting [7]); 99% (active) in assay [6] (setting [8]); 98.8% (active) in assay [6] (at 50.0 µM).

For `CCn1nc(-c2ccccc2)c2c1N(C)c1ccccc1-n1c(-c3ccccc3)nnc1-2`, the growth inhibition in assay [1] (setting [7]) is -1%; in assay [1] (setting [8]), 49%; in assay [1] (at 50.0 µM), 98.7% (active); in assay [2] (setting [7]), -16%; in assay [2] (setting [8]), 99% (active); in assay [2] (at 50.0 µM), 99% (active). The growth inhibition in assay [3] (setting [7]) was 3%; in assay [3] (setting [8]), 45%; in assay [3] (at 50.0 µM) it was 99.2% (active); in assay [4] (setting [7]) it was 14%; in assay [4] (setting [8]) it was 98% (active); in assay [4] (at 50.0 µM), 99% (active). For the same molecule, the growth inhibition was -11% in assay [5] (setting [7]); 99% (active) in assay [5] (setting [8]); 99.2% (active) in assay [5] (at 50.0 µM); 7% in assay [6] (setting [7]); 98% (active) in assay [6] (setting [8]); 99.2% (active) in assay [6] (at 50.0 µM).
